{"source": "PubChem BioAssay AID488838", "about": "(National Center for Advancing Translational Sciences (NCATS), 2010)", "note": "Records with an inconclusive call do not appear. Active and inactive are the calls of the source. Calls follow the shape of the dose curve; as a rule, active = well fitted inhibition curve with a large enough effect; inconclusive = small, poorly fitted or top-dose-only effect; inactive = flat fitted curve, though single readings scatter."}
{"target": "Luciferin 4-monooxygenase (Photinus pyralis) (UniProt P08659)", "sequence (P08659 whole entry, looked up, canonical isoform)": "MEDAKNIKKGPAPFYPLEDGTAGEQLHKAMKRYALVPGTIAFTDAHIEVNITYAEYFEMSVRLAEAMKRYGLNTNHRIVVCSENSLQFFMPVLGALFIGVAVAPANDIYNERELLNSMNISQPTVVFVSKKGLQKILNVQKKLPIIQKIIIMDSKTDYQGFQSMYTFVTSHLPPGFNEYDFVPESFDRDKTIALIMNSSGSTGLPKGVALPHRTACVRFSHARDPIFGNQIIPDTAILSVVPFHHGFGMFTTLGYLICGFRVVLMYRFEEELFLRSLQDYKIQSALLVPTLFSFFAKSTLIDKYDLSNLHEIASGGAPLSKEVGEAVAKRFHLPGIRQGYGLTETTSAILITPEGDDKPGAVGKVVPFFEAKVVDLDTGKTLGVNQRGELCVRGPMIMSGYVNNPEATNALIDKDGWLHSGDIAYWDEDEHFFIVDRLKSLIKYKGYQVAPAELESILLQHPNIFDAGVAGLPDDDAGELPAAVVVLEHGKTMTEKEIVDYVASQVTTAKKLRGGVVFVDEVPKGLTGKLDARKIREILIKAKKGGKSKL", "assay": "Counterscreen Assay for Enhancers of SMN2 Splice Variant Expression: Interaction with Luciferase Reporter for Further Probe SAR", "details": "purified firefly luciferase, luminescence, 5 min; series mostly up to 57.5 µM", "from_the_text": "NIH Chemical Genomics Center [NCGC] NIH Molecular Libraries Probe Production centers Network [MLPCN] MLPCN Grant: R03 MH084179-01 Assay Submitter (PI): Elliot Androphy NCGC Assay Overview: Spinal muscular atrophy (SMA) is caused by insufficient levels of the survival motor neuron protein SMN. The SMN locus on chromosome 5q13 contains two inverted copies of SMN called SMN1 and SMN2 which are 99% identical at the amino acid level. SMN1 is a fully functional protein and SMN2 skips exon 7 90% of the time. Skipping of exon 7 produces non-functional protein product. 10% of the SMN2 protein includes exon 7 and is fully functional. In the SMA disease state, mutations in the SMN1 locus are the cause of the disease state. Because only 10% of SMN2 is of the fully functional form, it is not sufficient to overcome the deficiency produced by the loss of the SMN1 product. A therapy that either increases the amount of SMN2 product made increases the inclusion of exon 7 has been proposed for the treatment of SMA. We have designed an assay to identify small molecules that can increase the amount of functional SMN2 product by appending a luciferase reporter gene after the native SMN2 gene, such that inclusion of exon 7 in the expressed product places the luciferase sequence in frame, thus generating functional luciferase enzyme. One potential source of false positives in the primary screening assay is stabilization of the reporter luciferase via direct binding. This assay attempts to identify such compounds by screening directly for luciferase activity in the absence of the cellular system.\nNCGC Assay Protocol Summary: The primary screen utilizes a luciferase reporter gene assay, combining the promoter and splicing based cassettes in tandem with the major portion of the native SMN1 cDNA, and then transfected into HEK293 cells. Compounds that modulate luciferase signal presumably modulate expression of […]. In this assay, we utilize purified firefly luciferase in lieu of a cellular reporter to identify compounds interacting directly with luciferase in the primary screen. Sequence, Parameter, Value, Description (1) Reagent, 2.5 uL, Enzyme in buffer (note A) (2) Compound, 23 nL, From stock solutions (3) Time, 5 minutes, Room temp (4) Reagent#2.5 ul, Luciferase detection reagent (note B) (5) Detector, 1 sec integrate, Luminescent read on Viewlux (note C) Sigma enzyme (1 mg) considered to be MW 61,000 diluted in 357 ul assay buffer to 50 uM stock. A - Enzyme and buffer consists of 50 mM Tris-acetate pH 7.6, 10 mM Mg acetate 0.05% BSA, 0.01% Tween and 5 nM firefly luciferase B - Detection reagent = britelite plus diluted 1:10 in PBS C - Viewlux settings were 1 second integration medium sensitivity Keywords: Spinal muscular atrophy, SMA, SMN2, high throughput screening, MLSMR, MLPCN, NIH Roadmap, qHTS and NCGC"}
{"smiles": "CCOC(=O)C1CCN(c2nc(-c3ccc(Br)cc3)cs2)CC1", "Potency": "inactive"}
{"smiles": "NC(=O)C1CCN(c2nccc(-c3ccc(Br)cc3)n2)CC1", "Potency": "25.3 µM (active)"}
{"smiles": "CN(C)c1cccc(-c2cnc(N3CCC(c4ncc[nH]4)CC3)s2)c1", "Potency": "20.1 µM (active)"}
{"smiles": "CC(=O)N1CCN(c2nc(-c3ccc(Br)cc3)cs2)CC1", "Potency": "0.8 µM (active)"}
{"smiles": "NC(=O)C1CCN(c2nc(-c3ccc(OC(F)(F)F)cc3)cs2)CC1", "Potency": "inactive"}
{"smiles": "N#Cc1ccccc1-c1csc(N2CCC(C(N)=O)CC2)n1", "Potency": "inactive"}
{"smiles": "CCOC(=O)C1CCN(c2ncc(-c3ccc4c(c3)OCCCO4)s2)CC1", "Potency": "8 µM (active)"}
{"smiles": "NC(=O)C1CCN(c2ncc(Br)s2)CC1", "Potency": "inactive"}
{"smiles": "CC(=O)C1CCN(c2ncc(-c3cccc(N(C)C)c3)s2)CC1", "Potency": "5.05 µM (active)"}
{"smiles": "CC(C)(C)OC(=O)NC1CCN(c2nc(-c3ccc(Br)cc3)cs2)CC1", "Potency": "inactive"}
{"smiles": "NC(=O)C1CCN(c2ncc(-c3ccc4c(c3)OCCCO4)s2)CC1", "Potency": "2.84 µM (active)"}
{"smiles": "O=C(c1ccco1)N1CCN(c2nc(-c3ccc(Br)cc3)cs2)CC1", "Potency": "inactive"}
{"smiles": "NC(=O)C1CCN(c2nccc(-c3ccc4c(c3)OCCCO4)n2)CC1", "Potency": "inactive"}
{"smiles": "COc1cc(-c2csc(N3CCC(C(N)=O)CC3)n2)cc(OC)c1OC", "Potency": "inactive"}
{"smiles": "CN(C)c1cccc(-c2ncnc(N3CCC(C(N)=O)CC3)n2)c1", "Potency": "inactive"}
{"smiles": "NC(=O)C1CCN(c2ncc(-c3ccc(Cl)cc3)s2)CC1", "Potency": "10.1 µM (active)"}
{"smiles": "Cc1ccc(-c2nnc(N3CCC(C(N)=O)CC3)s2)cc1", "Potency": "16 µM (active)"}
{"smiles": "CN(C)c1cccc(-c2cnc(N3CCC(C(N)=O)CC3)nc2)c1", "Potency": "11.3 µM (active)"}
{"smiles": "COc1ccc(-c2cnc(N3CCC(C(N)=O)CC3)s2)cc1OC", "Potency": "inactive"}
{"smiles": "CC(=O)Nc1ccc(-c2csc(N3CCC(C(N)=O)CC3)n2)cc1", "Potency": "inactive"}
{"smiles": "NC(=O)C1CCN(c2nc(-c3ccc4c(c3)OCO4)cs2)CC1", "Potency": "28.4 µM (active)"}
{"smiles": "NC(=O)C1CCN(c2nnc(-c3ccc(Br)cc3)s2)CC1", "Potency": "inactive"}
{"smiles": "O=C(c1ccccc1)N1CCN(c2nc(-c3ccc(Br)cc3)cs2)CC1", "Potency": "inactive"}
{"smiles": "CC(=O)NC1CCN(c2nc(-c3ccc(Br)cc3)cs2)CC1", "Potency": "inactive"}
{"smiles": "O=C(O)C1CCN(c2nc(-c3ccc(Br)cc3)cs2)CC1", "Potency": "1.42 µM (active)"}
{"smiles": "Brc1ccc(-c2csc(N3CCC(c4nn[nH]n4)CC3)n2)cc1", "Potency": "16 µM (active)"}
{"smiles": "NC(=O)C1CCN(c2ncc(-c3ccc4c(c3)OC(F)(F)O4)s2)CC1", "Potency": "16 µM (active)"}
{"smiles": "CN(C)c1cccc(-c2cnc(N3CCC(C(N)=O)CC3)s2)c1", "Potency": "0.635 µM (active)"}
{"smiles": "NC(=O)C1CCN(c2ncc(-c3ccc(Br)cc3)s2)CC1", "Potency": "4.01 µM (active)"}
{"smiles": "NC(=O)C1CCN(c2nccc(Cl)n2)CC1", "Potency": "inactive"}
{"smiles": "NC(=O)C1CCN(c2ncc(-c3ccc4c(c3)OCCO4)s2)CC1", "Potency": "5.05 µM (active)"}
{"smiles": "COc1ccc(-c2csc(N3CCC(C(N)=O)CC3)n2)cc1OC", "Potency": "inactive"}
{"smiles": "Nc1nc(N)c2c(OCC3CCN(Cc4ccccc4F)CC3)cccc2n1", "Potency": "inactive"}
{"smiles": "NC(=O)C1CCN(c2nc(-c3ccccc3Cl)cs2)CC1", "Potency": "inactive"}
{"smiles": "O=C(O)C1CCN(c2ncc(-c3ccc4c(c3)OCCCO4)s2)CC1", "Potency": "0.005 µM (active)"}
{"smiles": "COc1cccc(-c2csc(N3CCC(C(N)=O)CC3)n2)c1", "Potency": "25.3 µM (active)"}
{"smiles": "NC(=O)C1CCN(c2nc(-c3cccc(C(F)(F)F)c3)cs2)CC1", "Potency": "inactive"}
{"smiles": "NC1CCN(c2nc(-c3ccc(Br)cc3)cs2)CC1", "Potency": "2.01 µM (active)"}
{"smiles": "Cc1ccc(-c2cnc(N3CCC(C(N)=O)CC3)s2)cc1", "Potency": "5.05 µM (active)"}
{"smiles": "O=C(Nc1ccccc1)C1CCN(c2ncc(-c3ccc4c(c3)OCCCO4)s2)CC1", "Potency": "4.01 µM (active)"}
